# According to the supplement of paper PMC3334620:
# The full ranking holds about 33,000 sequences; the median of “E-score (-0.5 to 0.5)” is about -0.054, and the highest 2% start at about 0.39. Only a selection was taken, and the highest values are over-represented in it overall.
# Target: Ylr278c (UniProt Q05854)
# Experiment: PBM E-score (8-mer binding enrichment) (E-score (-0.5 to 0.5)); higher = stronger / more preferred TF binding
# Settings: protein concentration: 200 nM; construct: GST-DNA-binding domain
# In short: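 Using PURExpress in vitro transcription/translation, GST-tagged yeast transcription factors were made in full-length or DNA-binding-domain form. These were applied at about 100-200 nM to double-stranded universal all-10-mer Agilent arrays, and bound protein was detected with fluorescent anti-GST. Scans were normalised with masliner before the Universal PBM Analysis Suite assigned E-scores to ungapped eight-base words pooled with their reverse complements.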
# UniProt Q05854, sequence (Q05854 whole entry): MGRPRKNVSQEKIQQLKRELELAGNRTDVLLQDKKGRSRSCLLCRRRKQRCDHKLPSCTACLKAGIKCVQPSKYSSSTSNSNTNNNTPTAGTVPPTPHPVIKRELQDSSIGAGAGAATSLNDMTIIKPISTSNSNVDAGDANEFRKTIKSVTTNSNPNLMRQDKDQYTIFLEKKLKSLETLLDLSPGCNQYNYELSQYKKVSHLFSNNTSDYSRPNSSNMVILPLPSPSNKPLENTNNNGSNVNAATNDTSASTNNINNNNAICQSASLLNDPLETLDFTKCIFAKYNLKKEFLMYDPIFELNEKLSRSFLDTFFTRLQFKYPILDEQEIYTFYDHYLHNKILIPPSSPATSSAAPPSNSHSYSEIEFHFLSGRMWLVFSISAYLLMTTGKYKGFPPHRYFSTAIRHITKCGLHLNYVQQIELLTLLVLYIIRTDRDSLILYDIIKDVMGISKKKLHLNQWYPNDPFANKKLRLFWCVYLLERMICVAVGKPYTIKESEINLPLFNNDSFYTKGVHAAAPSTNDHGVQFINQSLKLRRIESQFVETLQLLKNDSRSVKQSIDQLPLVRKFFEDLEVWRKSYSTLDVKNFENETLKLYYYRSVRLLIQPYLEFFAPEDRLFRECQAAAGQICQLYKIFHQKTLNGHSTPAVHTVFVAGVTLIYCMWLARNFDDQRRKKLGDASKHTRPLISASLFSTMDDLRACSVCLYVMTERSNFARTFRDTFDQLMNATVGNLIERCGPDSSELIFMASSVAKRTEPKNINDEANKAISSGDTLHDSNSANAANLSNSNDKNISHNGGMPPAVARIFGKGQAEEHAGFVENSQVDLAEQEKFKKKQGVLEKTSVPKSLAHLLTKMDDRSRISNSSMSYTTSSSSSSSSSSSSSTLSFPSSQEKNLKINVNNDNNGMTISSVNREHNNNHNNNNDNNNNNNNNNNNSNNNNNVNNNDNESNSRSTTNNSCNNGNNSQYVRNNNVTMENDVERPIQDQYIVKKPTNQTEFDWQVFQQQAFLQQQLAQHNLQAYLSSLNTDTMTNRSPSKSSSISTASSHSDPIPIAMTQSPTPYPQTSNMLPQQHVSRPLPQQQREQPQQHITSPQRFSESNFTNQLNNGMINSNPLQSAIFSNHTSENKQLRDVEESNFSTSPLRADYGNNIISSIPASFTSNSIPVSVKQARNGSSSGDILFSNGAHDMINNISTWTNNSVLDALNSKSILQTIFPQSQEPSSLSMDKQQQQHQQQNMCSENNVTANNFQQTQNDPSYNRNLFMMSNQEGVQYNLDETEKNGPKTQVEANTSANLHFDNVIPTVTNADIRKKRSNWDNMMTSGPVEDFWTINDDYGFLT
row,Sequence,PBM E-score
1,CGGACGAA,0.332
2,TACCCGAA,0.0727
3,CAACTAAA,-0.0258
4,CCCAACAA,-0.0374
5,AAGGCCGA,0.4
6,CGCGCAAG,0.0504
7,CACCGTGC,-0.0579
8,CTTCGGAC,0.399
9,ACCGGCGG,0.402
10,GACTCCGA,0.467
11,CGACTGAG,-0.181
12,AGGCGGAG,0.39
13,AAGCCCGG,0.416
14,CAATCGGC,0.129
15,ATCGCCGG,0.421
16,CATCACGC,0.0744
17,CCGGAGAC,0.444
18,ATTCCCGA,0.338
19,CGGAGCCC,0.37
20,ACGGAAGA,0.169
21,CTCAGCCA,-0.0917
22,CTCAGGAA,-0.0459
23,AATGCCGA,0.392
24,ACTCGGCG,0.256
25,AATTAACA,-0.128

row,Sequence,PBM E-score
1,ACTGATGC,-0.0244
2,CTTCTAGA,-0.215
3,CCCTGTCA,-0.228
4,CGTTTAAC,-0.174
5,GAAACTCC,0.399
6,ATTCCGCC,0.418
7,GGCCCGCA,0.188
8,GATCCGGA,0.439
9,AATCGGGC,0.0936
10,CCACAATC,0.0776
11,GATCCGCC,0.276
12,CAACTTCC,0.22
13,CGGAAAAC,0.373
14,AGTATCTG,-0.207
15,AACCCGAT,0.29
16,CGCCGGGA,0.412
17,ACTGCTAA,-0.185
18,AAACCCCC,-0.0651
19,CAACTCTC,-0.0583
20,TCTCGAAA,-0.21
21,CGAGGTCC,0.333
22,ATCGGACG,0.357
23,ATTCCTGC,0.0732
24,ACTACTAG,-0.0129
25,AATCCGCA,0.316

row,Sequence,PBM E-score
1,AAGTTCCT,-0.0671
2,ATAGTCAG,-0.158
3,TATTCCAA,-0.177
4,GGGAAATA,0.0851
5,AACGGAAA,0.374
6,AACCGGAA,0.391
7,CGCGACAA,0.106
8,AGCCGGTG,0.246
9,AAGCTCTG,-0.356
10,CCTACAGA,-0.256
11,AACCGGGG,0.321
12,AACCCTAA,-0.0663
13,GTCTCCTA,-0.166
14,GCAGTTCC,0.169
15,AAAGCAGC,-0.0496
16,CGTTGGAA,-0.0729
17,AGGAGCTC,-0.122
18,CGCGGAGC,0.41
19,CGGAGCTC,0.441
20,ACCTAAGC,0.0293
21,AAATTCAA,0.0115
22,GACTATGA,-0.11
23,AGCAGACG,-0.00216
24,AATCCTGG,-0.0892
25,AGTCGGAT,0.282

row,Sequence,PBM E-score
1,TAAAGAAA,0.0382
2,ACGCAAAG,-0.0959
3,GACCGGGA,0.359
4,CATGTTGA,-0.0612
5,ATTTATCC,0.163
6,GATTTCTA,0.238
7,CGTCGGAC,0.397
8,AATCGGAT,0.384
9,ACGGAGAA,0.434
10,GAGCCGGC,0.325
11,CCCGGAAA,0.429
12,ATAGTCCC,-0.153
13,CATCGGAA,0.396
14,CTTCGGCA,0.274
15,CACCGGAG,0.443
16,CATGCTCA,-0.115
17,AAAAGTCC,0.371
18,CGCCCGGA,0.435
19,GCCGCAGA,0.143
20,CGGAGGAC,0.423
21,GTAAGAAA,-0.0755
22,AGTTAGAC,-0.0203
23,ATTCTCTA,-0.0579
24,GGACCGCA,0.238
25,CAGAGGAC,-0.187

row,Sequence,PBM E-score
1,AACCCGGA,0.435
2,AGTCAACC,-0.0996
3,AGGCCGGC,0.342
4,ACCGCGAC,0.0815
5,ATACCCCG,0.401
6,TCACTCCA,-0.0238
7,AGAAGAGG,-0.194
8,CATCGGCA,0.284
9,ATACCGTC,0.153
10,GCCCGGCA,0.255
11,AGGGGTGC,-0.114
12,ACTCTCCG,0.405
13,TCCCGAAA,0.238
14,CTTTGGTA,-0.0286
15,TCCAAACA,-0.094
16,CATTTCCC,0.161
17,AATGCCGT,0.381
18,TCCGCGGA,0.44
19,CCACTGAA,0.0461
20,ACCGAGAA,0.109
21,CGGAACTC,0.409
22,ACAAAGCG,-0.0993
23,ATTAACCG,0.322
24,TGATCTAA,-0.15
25,CCGGTCCA,0.21

row,Sequence,PBM E-score
1,ACACTCCT,-0.0208
2,GGGGCGGA,0.412
3,GCCGAACA,0.21
4,ACTCTCCA,-0.0794
5,CGGCGTTA,0.405
6,AAGGCATT,-0.246
7,ACCGCGGC,0.305
8,TCTCTACA,-0.211
9,ATACGGAA,0.345
10,CGGAGGAA,0.436
11,CCGGTAAG,0.337
12,GACTCCTC,-0.135
13,AGGAGCCG,-0.0181
14,CGGAGGCC,0.42
15,CGAAAGCG,-0.00844
16,CGGCGGCA,0.281
17,AACGCGGA,0.397
18,ATCCGCGC,0.251
19,CGAACTCG,0.0307
20,AAGCTCCG,0.477
21,ATGGGTTG,-0.114
22,CCTCTACA,-0.252
23,ATCCGGAG,0.486
24,GCGTTCGA,-0.11
25,ACCGGCCA,0.169

row,Sequence,PBM E-score
1,AGCGGAGA,0.394
2,GTGGTATA,-0.188
3,GCGATTCC,0.237
4,AGGGATTA,-0.223
5,AGAAATCG,0.0562
6,CATTTGGG,-0.0571
7,CGCCGAAC,0.315
8,CCCTCGGC,0.207
9,CGGATTCC,0.427
10,CCACCGGA,0.455
11,CGGATGTA,0.307
12,CCCCTCGC,-0.239
13,CCCGGCGG,0.396
14,CCTCCTGA,-0.172
15,CCCCCGAC,0.228
16,ATTCCAAC,-0.176
17,ACCCCGGG,0.404
18,CGGAATCA,0.39
19,TCCGAAGA,0.433
20,AGGTGCAC,0.0215
21,GACTCCAC,-0.0152
22,GCCGCGAA,0.233
23,CTTGGCGA,-0.203
24,CACGGAGC,0.403
25,AGAAGACC,0.0375

row,Sequence,PBM E-score
1,ATGGTCAC,-0.0597
2,CCCCTTAG,0.0521
3,GCCAAACC,0.119
4,CAATCGGA,0.425
5,CTCCGCAC,0.41
6,AGGAATCA,-0.0846
7,GCGTCGAA,-0.0135
8,AGTGAGGA,-0.255
9,ATGGAGAA,0.148
10,AGGCGGGG,0.221
11,CTCCGATA,0.462
12,CACCCGGA,0.365
13,GTATGGCA,-0.204
14,ACTCCTAG,-0.114
15,GGACTGAC,-0.0427
16,CAAACTCC,0.434
17,GGCCGCAC,0.23
18,CGGTCAGA,0.0192
19,TACTCCGA,0.479
20,GTGCCGGA,0.438
21,GGAACCAC,0.0576
22,CAGGATCG,0.00336
23,TATTCCCA,0.138
24,CCCTAGTC,-0.368
25,AGTCCTAA,-0.163

row,Sequence,PBM E-score
1,CAACTCGC,-0.0405
2,GGTTAGAA,-0.15
3,GACGGCAC,0.0236
4,CATTGGCA,-0.208
5,TAGCCGCA,0.041
6,GAGGGAAA,-0.26
7,ATCGGTGG,0.13
8,CGGGTGAG,0.167
9,AATTCTCA,-0.13
10,CCCCAGAA,0.00338
11,ATCCGTTC,0.183
12,AAGATGGT,-0.0478
13,AGATCCGA,0.344
14,CTGCAGCA,-0.151
15,ATGCTGTA,-0.185
16,GCTATAGA,-0.234
17,CATCGGCG,0.304
18,ATGCCGGC,0.372
19,CTCCGGAG,0.481
20,ACGAACCA,-0.125
21,ATTTAAGA,-0.154
22,CAGTTCCG,0.348
23,ACGCGAGA,-0.171
24,CTGGGATC,-0.101
25,ACCTCATA,-0.101

row,Sequence,PBM E-score
1,GATACCTA,-0.0272
2,AGGATTTA,0.00139
3,AATGTCCG,0.458
4,AATTCAAT,-0.026
5,GACGGAGA,0.453
6,GGTCCAAA,0.0394
7,TAGCTAGA,-0.285
8,AAGCCCGT,0.0339
9,GCTTGTTA,0.0864
10,AGGAGATA,-0.016
11,AGATCGGG,0.222
12,CCATCGGC,0.282
13,AACCGGCC,0.275
14,CCCCTGAA,-0.144
15,ACTCCCCT,0.174
16,CGCCGCCC,0.284
17,AATCGGCA,0.304
18,AAGGAGAC,-0.214
19,GCCGCGGC,0.406
20,TACTCCTA,-0.187
21,AGTGCGTA,-0.0325
22,CTAGGCAA,-0.0858
23,CTAGCATC,-0.167
24,GGGGAGTA,0.0376
25,ATCCGGGC,0.406

row,Sequence,PBM E-score
1,ACTCCATC,0.275
2,ACTAGAAT,-0.0455
3,GAGGCCGA,0.217
4,ACTCCAGC,-0.122
5,GTATTGTA,0.0802
6,ATGTCCTG,-0.0169
7,AGACCCAC,-0.00095
8,CTGAAAAG,-0.131
9,ATTCAAGG,-0.282
10,CTCCGGCA,0.469
11,AGTCCAAG,-0.236
12,CCGGAACG,0.411
13,ACCTCTCA,0.0413
14,ACGAAAGA,-0.0168
15,AGTCTTTG,-0.289
16,AGGAAATC,0.178
17,CCTGACTA,-0.0923
18,GTCTCCAA,-0.111
19,CACCGGAA,0.427
20,ATGCTCCA,-0.0254
21,GGGAGCCA,-0.264
22,AAGTTCAT,0.154
23,CGTGAGTC,-0.141
24,GAAAGTAA,-0.0679
25,AAGGCCGT,0.142

row,Sequence,PBM E-score
1,ACTGTGGC,-0.32
2,GCCTCCGC,0.361
3,CCAGTCCA,-0.17
4,AGCCGGCT,0.247
5,CCGATTTC,0.303
6,GGGTCGCA,0.139
7,AAACCCCG,0.449
8,AAAGAAGA,-0.0104
9,AGGACCCG,0.158
10,ACCTCATG,-0.349
11,TATCGGCA,0.264
12,CTCTCCCA,-0.148
13,CTTTGCCC,-0.139
14,TACAGTGA,-0.253
15,ATCCGCCG,0.401
16,GCGGATCC,0.271
17,CCGGGGCG,0.42
18,GGGAATAA,0.261
19,CTCTGTTC,-0.0823
20,AGGAATTA,0.0107
21,AGGAGAGC,-0.275
22,AACTCCCT,-0.072
23,CCTCCCGA,0.0701
24,TACGGCAA,0.129
25,ATCCGAGG,0.274

row,Sequence,PBM E-score
1,CCGTCGGC,0.366
2,TACTCGGA,0.342
3,ACATCAGC,-0.0321
4,ACCTCGCT,-0.0554
5,CGGGGATA,0.349
6,CGACTCCA,-0.0167
7,GCCGGCGC,0.396
8,CACGCGAC,-0.0553
9,AGGGCTAA,-0.0787
10,CATCCCCG,0.396
11,CGAGTCAG,-0.151
12,ATTTCCGA,0.446
13,CGGGCGGA,0.405
14,ACGTCCGC,0.299
15,CAGCTCCG,0.426
16,ACGCCGCT,0.224
17,GATTCCAA,-0.116
18,AAATGGTT,-0.0331
19,GTGTCGTA,-0.209
20,CCCCCGGG,0.296
21,ACACCGGT,0.324
22,ATGCCCCA,-0.0328
23,AAAGCCGG,0.391
24,CAGGAGAA,0.0274
25,ACCAGTCA,-0.036

row,Sequence,PBM E-score
1,CGGCCGCA,0.249
2,CGGAATAA,0.433
3,AATCTCCG,0.484
4,ACCTAGCT,-0.1
5,CACTGGCC,-0.0953
6,GAGGGAGA,-0.145
7,TCTTATCA,0.0183
8,TAGCCACA,-0.289
9,GAGCGGCA,0.207
10,ATCCGTCA,0.159
11,AAGGTCCA,-0.124
12,CCTCCGAG,0.426
13,CACCGGCA,0.328
14,ATTTTCCC,0.063
15,AGCTAAGC,-0.164
16,GATCGGGC,0.184
17,CAGGCTAA,-0.247
18,ATTGGCAC,-0.247
19,TCCCCGAA,0.357
